Measured values as given in PubChem BioAssay AID1159580 (chemical genetic matrix, 2015).
Several values for one entry are separate records, joined by “and”; a condition that tells them apart may be missing. Equal values may be shown once. About 2,000 (36%) of roughly 5,500 compounds were called active. About 18% were inconclusive and are not listed. Rule as the data show it: active = normalized growth mostly below about 0.91 (no sharp cut-off); inconclusive = no clear call, values can overlap the other calls; inactive = mostly above about 0.92. This is one part of the list.

Assay: chemical genetic growth profiling, strain panel (AID 1159580);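 also: tested at 20 µM; growth read once vehicle control cultures reached saturation at 30 °C; 1 = growth at the plate median or of vehicle wells; lower values mean less growth of the strain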
Conditions: S. cerevisiae deletion strains, growth OD

**Q.** Which normalized growth (locus YAL013W, strain DEP1, stronger effect = lower value) does the source give for `C[C@H]1[C@H](C)CC[C@]2(C(=O)O)CC[C@]3(C)C(=CCC4[C@@]5(C)C[C@@H](O)[C@H](O)[C@@](C)(CO)C5[C@H](O)C[C@]43C)[C@H]12` (some centres not stated) here?
**A.** 0.769 (active)

**Q.** And the normalized growth (locus YAL021C, strain ccr4, stronger effect = lower value)?
**A.** 1.01 (inactive)

**Q.** What about the normalized growth (locus YAL026C, strain drs2, stronger effect = lower value) of the same molecule?
**A.** 0.963 (inactive)

**Q.** And the normalized growth (locus YAL030W, strain snc1, stronger effect = lower value)?
**A.** 0.973 (inactive)

**Q.** And the normalized growth (locus YBL061C, strain skt5, stronger effect = lower value)?
**A.** 0.952 (inactive)

**Q.** And the normalized growth (locus YBR009C, strain hhf1, stronger effect = lower value)?
**A.** 0.936 (inactive)

**Q.** What about the normalized growth (locus YBR021W, strain FUR4, stronger effect = lower value) of the same molecule?
**A.** 0.957 (inactive)

**Q.** What about the normalized growth (locus YBR023C, strain chs3, stronger effect = lower value) of the same molecule?
**A.** 0.942 (inactive)

**Q.** What about the normalized growth (locus YBR171W, strain sec66, stronger effect = lower value) of the same molecule?
**A.** 0.951 (inactive)

**Q.** What about the normalized growth (locus YBR229C, strain ROT2, stronger effect = lower value) of the same molecule?
**A.** 0.987 (inactive)

**Q.** What about the normalized growth (locus YBR231C, strain swc5, stronger effect = lower value) of the same molecule?
**A.** 0.953 (inactive)

**Q.** What about the normalized growth (locus YBR279W, strain paf1, stronger effect = lower value) of the same molecule?
**A.** 0.948 (inactive)

**Q.** And the normalized growth (locus YCL011C, strain gbp2, stronger effect = lower value)?
**A.** 0.968 (inactive)

**Q.** And the normalized growth (locus YCL016C, strain dcc1, stronger effect = lower value)?
**A.** 0.956 (inactive)

**Q.** What about the normalized growth (locus YCL029C, strain bik1, stronger effect = lower value) of the same molecule?
**A.** 0.981 (inactive)

**Q.** What about the normalized growth (locus YCL061C, strain MRC1, stronger effect = lower value) of the same molecule?
**A.** 0.971 (inactive)

**Q.** What about the normalized growth (locus YCL069W, strain vba3, stronger effect = lower value) of the same molecule?
**A.** 0.973 (inactive)

**Q.** And the normalized growth (locus YCR088W, strain abp1, stronger effect = lower value)?
**A.** 0.961 (inactive)

**Q.** And the normalized growth (locus YDL005C, strain med2, stronger effect = lower value)?
**A.** 0.948 (inactive)

**Q.** What about the normalized growth (locus YDL035C, strain GPR1, stronger effect = lower value) of the same molecule?
**A.** 0.972 (inactive)

**Q.** And the normalized growth (locus YDL040C, strain nat1, stronger effect = lower value)?
**A.** 0.965 (inactive)

**Q.** What about the normalized growth (locus YDL074C, strain BRE1, stronger effect = lower value) of the same molecule?
**A.** 0.895 (inactive)

**Q.** What about the normalized growth (locus YDL101C, strain DUN1, stronger effect = lower value) of the same molecule?
**A.** 0.973 (inactive)

**Q.** And the normalized growth (locus YDL185W, strain tfp1, stronger effect = lower value)?
**A.** 1.01 (inactive)

**Q.** What about the normalized growth (locus YDL192W, strain arf1, stronger effect = lower value) of the same molecule?
**A.** 0.91 (active)

**Q.** What about the normalized growth (locus YDR001C, strain nth1, stronger effect = lower value) of the same molecule?
**A.** 0.969 (inactive)

**Q.** What about the normalized growth (locus YDR069C, strain doa4, stronger effect = lower value) of the same molecule?
**A.** 0.936 (inactive)

**Q.** And the normalized growth (locus YDR101C, strain arx1, stronger effect = lower value)?
**A.** 0.967 (inactive)

**Q.** And the normalized growth (locus YDR137W, strain rgp1, stronger effect = lower value)?
**A.** 0.794 (active)

**Q.** And the normalized growth (locus YDR150W, strain NUM1, stronger effect = lower value)?
**A.** 0.996 (inactive)

**Q.** And the normalized growth (locus YDR159W, strain sac3, stronger effect = lower value)?
**A.** 0.854 (active)

**Q.** And the normalized growth (locus YDR162C, strain NBP2, stronger effect = lower value)?
**A.** 0.954 (inactive)

**Q.** What about the normalized growth (locus YDR195W, strain ref2) of the same molecule?
**A.** 0.84 (active)

**Q.** What about the normalized growth (locus YDR297W, strain sur2, stronger effect = lower value) of the same molecule?
**A.** 0.96 (inactive)

**Q.** And the normalized growth (locus YDR318W, strain mcm21, stronger effect = lower value)?
**A.** 0.982 (inactive)

**Q.** And the normalized growth (locus YDR334W, strain swr1, stronger effect = lower value)?
**A.** 0.978 (inactive)

**Q.** What about the normalized growth (locus YDR335W, strain msn5, stronger effect = lower value) of the same molecule?
**A.** 0.967 (inactive)

**Q.** What about the normalized growth (locus YDR388W, stronger effect = lower value) of the same molecule?
**A.** 0.911 (active)

**Q.** What about the normalized growth (locus YDR392W, strain spt3, stronger effect = lower value) of the same molecule?
**A.** 0.916 (inactive)

**Q.** What about the normalized growth (locus YDR502C, strain sam2, stronger effect = lower value) of the same molecule?
**A.** 0.937 (inactive)

**Q.** And the normalized growth (locus YEL003W, strain gim4, stronger effect = lower value)?
**A.** 0.954 (inactive)

**Q.** What about the normalized growth (locus YEL037C, strain rad23, stronger effect = lower value) of the same molecule?
**A.** 0.969 (inactive)

**Q.** And the normalized growth (locus YEL061C, strain CIN8 (second series), stronger effect = lower value)?
**A.** 0.955 (inactive)

**Q.** And the normalized growth (locus YEL061C, strain CIN8, stronger effect = lower value)?
**A.** 0.961 (inactive)

**Q.** What about the normalized growth (locus YER015W, strain faa2, stronger effect = lower value) of the same molecule?
**A.** 0.959 (inactive)

**Q.** And the normalized growth (locus YER016W, strain bim1, stronger effect = lower value)?
**A.** 0.971 (inactive)

**Q.** And the normalized growth (locus YER110C, stronger effect = lower value)?
**A.** 0.978 (inactive)

**Q.** And the normalized growth (locus YER111C, strain swi4, stronger effect = lower value)?
**A.** 0.955 (inactive)

**Q.** And the normalized growth (locus YER155C, strain BEM2 (second series), stronger effect = lower value)?
**A.** 0.863 (active)

**Q.** And the normalized growth (locus YER155C, strain BEM2, stronger effect = lower value)?
**A.** 0.985 (inactive)

**Q.** And the normalized growth (locus YER167W, strain BCK2, stronger effect = lower value)?
**A.** 0.977 (inactive)

**Q.** And the normalized growth (locus YFR010W, strain ubp6, stronger effect = lower value)?
**A.** 0.938 (inactive)

**Q.** And the normalized growth (locus YGL078C, strain dbp3, stronger effect = lower value)?
**A.** 0.939 (inactive)

**Q.** And the normalized growth (locus YGL086W, strain mad1, stronger effect = lower value)?
**A.** 1.18 [resistant] (active)

**Q.** And the normalized growth (locus YGL167C, strain pmr1, stronger effect = lower value)?
**A.** 0.962 (inactive)

**Q.** What about the normalized growth (locus YGL173C, strain kem1, stronger effect = lower value) of the same molecule?
**A.** 0.949 (inactive)

**Q.** What about the normalized growth (locus YGL227W, strain vid30, stronger effect = lower value) of the same molecule?
**A.** 0.975 (inactive)

**Q.** And the normalized growth (locus YGL240W, strain doc1, stronger effect = lower value)?
**A.** 0.886 (active)

**Q.** And the normalized growth (locus YGL248W, strain PDE1, stronger effect = lower value)?
**A.** 0.994 (inactive)

**Q.** And the normalized growth (locus YGL253W, strain hxk2, stronger effect = lower value)?
**A.** 0.971 (inactive)

**Q.** What about the normalized growth (locus YGR135W, strain pre9, stronger effect = lower value) of the same molecule?
**A.** 0.943 (inactive)

**Q.** What about the normalized growth (locus YGR252W, strain gcn5, stronger effect = lower value) of the same molecule?
**A.** 0.849 (inactive)

**Q.** What about the normalized growth (locus YHR013C, strain ard1, stronger effect = lower value) of the same molecule?
**A.** 1.03 (inactive)

**Q.** And the normalized growth (locus YHR027C, strain rpn1, stronger effect = lower value)?
**A.** 0.974 (inactive)

**Q.** And the normalized growth (locus YHR030C, strain SLT2, stronger effect = lower value)?
**A.** 1 (inactive) and 0.976 (inactive)

**Q.** And the normalized growth (locus YHR079C, strain IRE1 (second series), stronger effect = lower value)?
**A.** 0.968 (inactive)

**Q.** What about the normalized growth (locus YHR079C, strain IRE1, stronger effect = lower value) of the same molecule?
**A.** 0.979 (inactive)

**Q.** And the normalized growth (locus YHR094C, strain hxt1, stronger effect = lower value)?
**A.** 0.977 (inactive)

**Q.** What about the normalized growth (locus YHR129C, strain ARP1, stronger effect = lower value) of the same molecule?
**A.** 0.998 (inactive)

**Q.** And the normalized growth (locus YHR142W, strain chs7, stronger effect = lower value)?
**A.** 0.949 (inactive)

**Q.** What about the normalized growth (locus YHR200W, strain rpn10, stronger effect = lower value) of the same molecule?
**A.** 0.944 (inactive)

**Q.** What about the normalized growth (locus YIL066C, strain RNR3, stronger effect = lower value) of the same molecule?
**A.** 0.985 (inactive)

**Q.** What about the normalized growth (locus YIL073C, strain SPO22, stronger effect = lower value) of the same molecule?
**A.** 1.02 (inactive)

**Q.** What about the normalized growth (locus YIL125W, strain kgd1, stronger effect = lower value) of the same molecule?
**A.** 0.947 (inactive)

**Q.** What about the normalized growth (locus YIR030C, strain dcg1, stronger effect = lower value) of the same molecule?
**A.** 0.971 (inactive)

**Q.** And the normalized growth (locus YJL092W, strain hpr5, stronger effect = lower value)?
**A.** 0.963 (inactive)

**Q.** What about the normalized growth (locus YJL095W, strain BCK1 (second series), stronger effect = lower value) of the same molecule?
**A.** 0.972 (inactive)

**Q.** What about the normalized growth (locus YJL095W, strain BCK1, stronger effect = lower value) of the same molecule?
**A.** 0.944 (inactive) and 0.792 (active)

**Q.** What about the normalized growth (locus YJL115W, strain asf1, stronger effect = lower value) of the same molecule?
**A.** 0.967 (inactive)

**Q.** What about the normalized growth (locus YJL129C, strain trk1, stronger effect = lower value) of the same molecule?
**A.** 0.937 (inactive)

**Q.** What about the normalized growth (locus YJL134W, strain LCB3, stronger effect = lower value) of the same molecule?
**A.** 0.991 (inactive)

**Q.** And the normalized growth (locus YJL154C, strain vps35, stronger effect = lower value)?
**A.** 0.968 (inactive)

**Q.** What about the normalized growth (locus YJL164C, strain tpk1, stronger effect = lower value) of the same molecule?
**A.** 0.944 (inactive)

**Q.** What about the normalized growth (locus YJL166W, strain qcr8, stronger effect = lower value) of the same molecule?
**A.** 0.948 (inactive)

**Q.** And the normalized growth (locus YJL168C, strain set2, stronger effect = lower value)?
**A.** 0.982 (inactive)

**Q.** And the normalized growth (locus YJL187C, strain SWE1 (second series), stronger effect = lower value)?
**A.** 0.959 (inactive)

**Q.** What about the normalized growth (locus YJR043C, strain POL32, stronger effect = lower value) of the same molecule?
**A.** 0.985 (inactive)
